# Hits are enriched below; roughly 22% of the tested compounds scored in any of these assays.
# Pf growth 48h – P. falciparum growth inhibition at 48 hours (one generation) | P. falciparum luciferase growth in erythrocytes, 48 h | Potency, µM (doses to about 28.7 µM), for the others: at the top dose activity change, negative = inhibition, hits mostly inhibitors | 5.9% of 310,000 active | AID 504832; further: potency means the concentration at half of the fitted maximal effect; on the % scale 0 is the no-effect control and ±100 the full control effect
#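 Parasite viability was followed by luminescence of a genomically integrated firefly luciferase. Cultures held 0.1% parasitemia at 2% hematocrit (final), incubated under 5% CO2 at 37 C.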
# CHX counter – counter-screen for Shiga toxin inhibitors: cycloheximide protein synthesis inhibition; cell reporter, cycloheximide protein synthesis inhibition counterscreen; max response, %; 12% of 300,000 active; AID 2314; in the data active means max response mostly above about 13%, no sharp cut-off; inactive means mostly below about 14%; further: read at 38.3 µM for the half of the compounds with a filed dose; 0% is about no effect
# Pf growth 96h – P. falciparum growth inhibition at 96 hours | P. falciparum luciferase reporter growth, 96 h | Potency, µM (highest dose often 28.7 µM), for inactives: at the highest dose activity change, negative = inhibition, hits mostly inhibitors | 6.9% of 320,000 active | AID 504834; further: potency means the concentration at half of the fitted maximal effect; on the % scale 0 is the no-effect control and ±100 the full control effect
#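 Two-generation exposure (96 h) targets delayed-death phenotype. Reporter parasites carrying integrated firefly luciferase, in red cells at 2% hematocrit and 0.05% parasitemia final, kept at 37 C, 5% CO2; luminescence loss indicates inhibition.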
# Shiga inhibitor – blocks Shiga toxin action in Vero cells. Vero cells, Shiga toxin protein synthesis inhibition reporter. inhibition, % at 38.7 µM. 9.2% of 290,000 active; in the data active means inhibition mostly above about 28%, no sharp cut-off; inactive means mostly below about 43%; further: 0% is about no effect
# LmPK inh – LmPK (Leishmania mexicana) enzyme inhibition; Q27686; purified LmPK, Kinase-Glo ATP luminescence, 1 h; Potency, µM (top dose mostly 57.5 µM), without a hit: top-dose activity change, negative = inhibition, usual class: inhibitors; 0.37% of 290,000 active; AID 1721; further: potency means the concentration at half of the fitted maximal effect; on the % scale 0 is the no-effect control and ±100 the full control effect
# Target sequence (Q27686 whole entry, looked up): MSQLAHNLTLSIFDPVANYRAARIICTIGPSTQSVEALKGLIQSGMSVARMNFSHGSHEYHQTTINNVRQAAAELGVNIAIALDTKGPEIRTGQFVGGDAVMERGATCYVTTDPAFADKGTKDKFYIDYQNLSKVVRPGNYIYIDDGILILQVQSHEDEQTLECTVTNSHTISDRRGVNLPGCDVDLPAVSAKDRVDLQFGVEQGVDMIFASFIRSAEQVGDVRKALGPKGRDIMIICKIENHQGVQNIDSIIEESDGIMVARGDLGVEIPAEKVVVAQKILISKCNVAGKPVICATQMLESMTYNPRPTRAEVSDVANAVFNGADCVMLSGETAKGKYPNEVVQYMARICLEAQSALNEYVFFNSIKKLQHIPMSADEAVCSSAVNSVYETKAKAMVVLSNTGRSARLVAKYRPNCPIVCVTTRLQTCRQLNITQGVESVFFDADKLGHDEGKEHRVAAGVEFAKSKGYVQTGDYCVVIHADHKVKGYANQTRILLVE
#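 ATP generated from ADP (0.1 mM) and PEP (0.5 mM) by 0.1 nM LmPK over 1 h at room temperature (pH 7.2 imidazole buffer) was detected by coupled luciferase luminescence. Values were normalized to uninhibited and no-enzyme wells.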
# * hit, by the source's call; ? = inconclusive; · = no result shown. Unless noted, the call rests on the fitted dose curve; in most records, active means well fitted inhibition curve with a large enough effect; inconclusive means small, poorly fitted or top-dose-only effect, or another doubt; inactive means no such curve, though single readings can be large or run the other way.
SMILES,Pf growth 48h,CHX counter,Pf growth 96h,Shiga inhibitor,LmPK inh
O=C(NC1CC1)c1sc2ccccc2c1Cl,66%,32*,0%,59*,-1%
COc1ccc(C2Nc3ccccc3C(=O)N2NS(=O)(=O)c2ccc(C)cc2)cc1 (stereo not given),-3%,3,-23%,1,8%
COC(=O)/C=C/C(=O)N1CCN(c2ccccc2C)CC1,-17%,1,7.4µM*,2,4%
Cc1csc(NC(=O)/C=C/c2ccco2)n1,254%,25*,184%,35*,-10%
CCOC(=O)C1(Cc2ccccc2C(F)(F)F)CCN(C(=O)c2cc(C(C)=O)n[nH]2)CC1,?,7,?,14,-3%
N=C(CC1CC(=O)NC(=O)C1)C1=C(O)CCCC1=O,4%,-1,-12%,-13,1%
COC(=O)C1=C(c2ccc(C(C)=O)cc2)C[C@@H]2CC[C@H]1N2C(=O)NCC1CC1,22%,·,7%,·,·
N/C(=N\OC(=O)Cc1ccc(-c2ccccc2)cc1)c1ccncc1,?,6,6%,14,-2%
O=C(Nc1ccc([N+](=O)[O-])cc1)N1CCc2ccccc2C1,?,38*,47%,·,1%
Nc1[nH]n(-c2ccccc2)c(=O)c1N=Nc1ccc2c(c1)OCCO2,300%,33*,388%,59*,-23%
COc1cccc(Cn2cnc3c(NS(=O)(=O)c4ccc(Cl)cc4)c(C)c(C)cc32)c1,13µM*,1,4.7µM*,3,1%
Cc1ccc(CN2CCN(C(=O)C3CCCO3)CC2)cc1 (stereo not given),7%,1,·,-8,-4%
CC1(C)CC(=O)C2=C(C1)OC1=C(C(=O)CC(C)(C)C1)C2c1ccc(O)cc1O,12µM*,-10,10µM*,-15,4%
CCCCn1c(N)c(N(CC(C)C)C(=O)C2CCCO2)c(=O)[nH]c1=O (stereo not given),0%,·,17%,·,·
O=C(NCCc1ccccc1)c1ccco1,170%,49*,-20%,86*,-2%
CCCCn1c(O)c(/C(CC)=N/N2CCCCC2c2cccnc2)c(=O)[nH]c1=S (stereo not given),9.3µM*,-7,2.9µM*,-1,-5%
CCCCC(=O)NC(c1ccc(OC)c(OC)c1)c1c(O)ccc2ccccc12 (stereo not given),?,-1,12µM*,-20,12%
CNC(=O)CSc1nnc(-c2ccco2)n1-c1cc(C)ccc1C,-14%,2,12µM*,-11,1%
CCC(=O)N(CC)C1=C(O)c2ccccc2C(=O)C1=O,-7%,1,0%,-9,25µM*
O=C1N(c2cccc(Cl)c2)C(c2ccc(Cl)cc2)N2CCCN12 (stereo not given),?,1,?,20,0%
CCc1ccc(/C=C(\Cl)c2nc3cc(Cl)ccc3c(=O)[nH]2)cc1,-2%,-2,40%,-1,1%
CCC(C)/C(C)=N/NC(=O)c1ccc(COc2ccc(Cl)c(C)c2)cc1 (stereo not given),63%,38*,44%,33,2%
CCOC(=O)c1[nH]c2c(c1C)C(=O)CC(c1ccc(OC)c(OC)c1)C2 (stereo not given),?,-3,42%,-22,-2%
O=C(CCC(=O)Nc1cccc([N+](=O)[O-])c1)NCc1ccccc1,23%,-3,25%,15,1%
CC(=O)N1CC(C)Oc2ccc(S(=O)(=O)NC(CC(=O)O)c3cc(C)ccc3C)cc21 (stereo not given),0%,-1,12µM*,-3,6%
SMILES,Pf growth 48h,CHX counter,Pf growth 96h,Shiga inhibitor,LmPK inh
Cc1ccccc1CN(C)C(=O)[C@H](Cc1ccccc1)NC(=O)c1ccco1,?,·,8.3µM*,·,·
Cc1ccc(NC(=O)C2=NNC(=O)CC2)cc1S(=O)(=O)Nc1ccc(SC(F)F)cc1,-16%,·,0%,·,·
O=C1NC(c2ccco2)Nc2sc3c(c21)CCN(Cc1ccccc1)C3 (stereo not given),·,7,-17%,-5,4%
O=C(CSc1ccccc1)NCc1cccnc1,-6%,-4,-20%,-5,-4%
COc1ccc(C(=O)c2ccccc2)c(OCC(=O)NC2CC2)c1,0%,-2,?,-22,1%
CCCCn1c(SCC(=O)NCc2cccs2)nc2c1c(=O)n(C)c(=O)n2C,·,-2,9.3µM*,-12,-1%
CCCCOc1ccccc1NC(=O)CSc1nnnn1C(C)(C)C,13%,-3,7%,-16,5%
O=[N+]([O-])c1ccc(-c2nnc(-c3ccccc3)c(NCCCO)n2)cc1,?,-3,5.2µM*,23,-2%
COc1ccc(C2/C=C\CN(S(=O)(=O)c3ccc4ccccc4c3)CC(=O)N2Cc2ccc(F)cc2)cc1 (stereo not given),13µM*,14,?,-2,4%
O=S1(=O)C2CC3C=CC2(O3)C(O)C(Cc2ccccc2)N1Cc1cccc(F)c1 (stereo not given),·,-4,·,14,·
CCCCCNS(=O)(=O)c1cc2c3c(c1)CCC(=O)N3CCC2,-2%,-1,16%,-6,-2%
CCOC(=O)C1CCCN(C(=O)c2cn(C)c3ccc(S(=O)(=O)N4CCCC4)cc3c2=O)C1 (stereo not given),-21%,-3,-24%,-12,0%
O=C(Nc1ccc(Cl)cc1F)C1CCCN(C2=NS(=O)(=O)c3ccccc32)C1 (stereo not given),-25%,·,?,·,·
CCOc1ccc2[nH]c(=O)c(CN(Cc3cccs3)Cc3nnnn3C(C)(C)CC)cc2c1,8.3µM*,-3,20%,-15,9%
O=C(NNC(=O)c1cc(-c2ccccc2)nc2ccccc12)Nc1cccc(Cl)c1,-21%,-3,·,-18,3%
CC1CCCCN1S(=O)(=O)c1ccc(C(=O)Nc2ccccc2-c2nc3ccccc3[nH]2)cc1 (stereo not given),1.9µM*,-4,?,9,2%
CCCN1C(=O)/C(=C/c2ccc(C)s2)NC1=S,-6%,20*,26%,38,4%
CCNc1sc(S(C)(=O)=O)nc1S(=O)(=O)c1ccc(Cl)cc1,?,5,?,-13,7%
O=C(COc1ccccc1Br)NC(=O)NC1CCCC1,94%,·,43%,·,·
COc1ccc(N2C(=O)CC(N(C)CCc3ccc(OC)c(OC)c3)C2=O)cc1 (stereo not given),9.3µM*,-1,9%,-4,4%
O=S(=O)(Nc1ncccn1)c1ccc(NC(=S)N2CCN(Cc3ccc(F)cc3Cl)CC2)cc1,-21%,-4,?,14,-15%
O=C(CSc1ccc(-c2ccccc2)nn1)c1ccccc1,83%,42*,68%,60*,2%
CCc1nc(SCC(=O)NCCc2ccccc2)c2c(=O)n(C)c(=O)n(C)c2n1,5%,1,-5%,-17,10%
CCOc1ccc(N(CC(=O)Nc2ccc(OC)cc2)S(=O)(=O)c2c(C)noc2C)cc1,·,-4,6.6µM*,3,4%
CCOC(=O)CSc1nc2cc(C)cc(C)c2cc1C#N,-21%,14*,·,25,0%
O=[N+]([O-])c1ccc2c(c1)ncn2CCc1ccccc1,?,-2,0.52µM*,3,-5%

# Source: PubChem BioAssay
